Measurements published in the supplement of paper PMC11417369.
± gives the standard deviation of the averaged measurements. The full ranking holds about 25,000 sequences; the median of “ln(normalized median fluorescence intensity)” is about 8.6, and the highest 2% start at about 10. This is one part of a sample in which the highest values are shown more often than they occur.

test system: PfAP2-EXP AP2 domain (GST-tagged); assay: gcPBM binding intensity (ln(normalized median fluorescence intensity)); higher = stronger DNA binding
Summary of the method: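 DNA-binding domains from P. falciparum, fused to GST and produced in E. coli, were put on an Agilent 4 × 180k double-stranded probe array for 1 h in 1× PBS holding 1% milk, 0.2 mg/ml BSA, 0.5% salmon testes DNA and 0.03% Triton X-100. Probes were primer-extended, 36 bp long and drawn from intergenic genomic regions, with negative controls included. After Alexa488 anti-GST antibody detection and a 488 nm scan, binding intensity was set as the highest Masliner-normalised natural-log median intensity across replicate spots of either probe orientation.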

Sequence | gcPBM binding intensity (ln)
TATATATATAAATACACACACACACCCCAAAGCGTA [CACACA_site4211] | 9.18 ± 0.46
AACCATTGGGAAAGGGTGCACATATATATATATATA | 10.8 ± 0.35
ATATATATTATAATCTGTACATAAATATATAATAAA [XGTACX_site5425] | 8.39 ± 0.33
TATATAATTATAAGAACACACATATATATATATATA [CACACA_site2472] | 10.2 ± 0.2
CATTATATGATTTATGTGCACATTCATTTATTTTAA | 8.83 ± 0.099
TTCAAAATAAAAAATTCACACACATATATATATATA [CACACA_site8653] | 10 ± 0.45
AAATTAATATTATGTGCATGCACAAAGAGGAACGAC [TGCATGCA_site754] | 10.7 ± 0.18
ATAAATATTGGGTGCACACACATAATATATATATAT [CACACA_site2272] | 10.1 ± 0.21
TATACATGTATATATTGTACATATGTTTTTTTTACA [XGTACX_site3300] | 8.86 ± 0.57
CAAGTAGATATTATACGTACATATATATATATATAT [XGTACX_site8349] | 10.2 ± 0.32
TAATTTTTATGAAGAAGTACAAAATCTACTATCATA [XGTACX_site4985] | 7.99 ± 0.38
ATATATATATATATATGTACATATGTTAATCTGCAT [XGTACX_site1068] | 10.2 ± 0.31
ATTCTTTATTATTCGCCACACACATATATATATATA [CACACA_site9009] | 10.2 ± 0.28
TGTTCTAATTTTAATTGTACATATATACATATATAT [XGTACX_site7290] | 8.46 ± 0.35
ATACTAAAAATGAATGTACACATATATATATATATA [TGCATGCA_negctrl_site209] | 10.2 ± 0.33
AATATAATATAAGGATCACACACAAACACCCATATA [CACACA_site8084] | 8.91 ± 0.61
ATTATGTGCCAATACACACACACATATATATATATA [CACACA_site468] | 9.91 ± 0.44
AAAAAAAGGTAAAATTGTACATACGCACAAAAATAT [XGTACX_site2887] | 8.73 ± 0.33
TTTGTCATTTTATTATGTACTCAGCATATAGGGGGG [XGTACX_site505] | 10.7 ± 0.13
TTTTCATTTTTCTTTACACACATATATTTATTTATA [CACACA_site7119] | 8.94 ± 0.4
AATATTTTCTGTAATACTTCTTTTCAATTTATTTCG [CACACA_negctrl_site1390] | 8.76 ± 0.45
TTTTTTTTTTTTGTCACACATATGGAATATATCTAT [CACACA_site5899] | 8.54 ± 0.54

Sequence | gcPBM binding intensity (ln)
TATATATATATATTATGTACTCATTTATTATCTTTT [XGTACX_site8051] | 9.97 ± 0.13
TAGATACATAAACACACACACACATACATATATACA [CACACA_site9139] | 8.68 ± 0.6
AGGCACTTATAATAATGTACATAAATAAAAAGAAAA [XGTACX_site6037] | 8.81 ± 0.35
ATACACAAATGCATACGTACATATATATATATATAT [XGTACX_site3504] | 10.2 ± 0.33
ATATATATATATATTTGTACAGATTTATATTATAAT [XGTACX_site7612] | 9.96 ± 0.23
CCTTGATATATATAAAGTACATATATATATATATAT [XGTACX_site4325] | 10.2 ± 0.24
TTGTTGATTGTTATTTATCATTAGATGTAAAATATG [CACACA_negctrl_site927] | 8.39 ± 0.3
ATATTTTATTATTGTTGTACTTTTTTTTGATTGTTT [XGTACX_site4090] | 8.81 ± 0.42
ATATATTATTATACATGTACATATATAGATATATAT [XGTACX_site4358] | 8.53 ± 0.35
TTTATATATATAAATATGTAGATAACAATATTCTGA [TGCATGCA_negctrl_site554] | 8.16 ± 0.44
TAATATTAATCCTAGTGTACATTAATTTATATGTAT [XGTACX_site3583] | 8.51 ± 0.45
TAAATTTGTGGGATTTCACACAGGTTTATTTACATT [CACACA_site5455] | 8.13 ± 0.45
CCATATACAACCATACGTACATATATATATATATAT [XGTACX_site8193] | 10.2 ± 0.2
ATGATATGGATAAATACACACAATAAAATAATGTCT [CACACA_site6786] | 8.71 ± 0.43
TTTTTAATTTACTGTCATAGGTACCTTAACTTATCA [CACACA_negctrl_site1664] | 8.72 ± 0.49
ATATATATATATGATACATGCATATATTTTTTCTTC [TGCATGCA_site216] | 9.99 ± 0.13
AAACAAATATATATATGTACTTATAAAAAAAAAAAT [XGTACX_site2211] | 8.54 ± 0.45
ATATATATATATATATGTACACATATATGTGTTTGT [XGTACX_site62] | 10.1 ± 0.26
TGTATACGCATATGTACACACATATATATGTATATG [CACACA_site3087] | 8.65 ± 0.16
GTGAATATTAAAAAATGTACACAATTATATGTATAT [XGTACX_site4834] | 8.49 ± 0.28
ATATATATATATATAGTGCAAATATCTTCTTTATAA | 10.3 ± 0.3
TTATATAAAACATTAACACACAAAGAAAAAAAATTA [CACACA_site1793] | 8.57 ± 0.47

Sequence | gcPBM binding intensity (ln)
ATTAAATACTTCGATTGTACAATTTTTTTTTTTTTT [XGTACX_site832] | 8.59 ± 0.59
AAAAAAAAAAAAAAAAGGGGGGGAGGGATTGAAAAA [CACACA_negctrl_site193] | 10.22 ± 0.042
TAAATAAGTATTACTAGTACACACAAGTTGTTAATC [XGTACX_site7074] | 8.57 ± 0.28
GGTATACGCAAGTATACACACATATATATATATATA [CACACA_site3240] | 10.1 ± 0.47
TTAACAGTAAAACACAGTACATATATACTTAAAACA [XGTACX_site1930] | 8.59 ± 0.35
AAAATATTTCATATATGTACTTAAAAAAAAAAAAAA [XGTACX_site5399] | 8.27 ± 0.38
AAAAAAAAAAATATCACACACACATAAATATAAACC [CACACA_site2278] | 8.77 ± 0.49
ATTATACTTTCCATTCGTACATATATAAATAAATAA [XGTACX_site6245] | 8.93 ± 0.35
TTCTTAATATTGCATGCACACTATATAATAATTGAA [CACACA_site4720] | 10.41 ± 0.057
AATATACAAAATATCACACATATAAAATAATATATA [CACACA_site6067] | 8.27 ± 0.5
ATATATTATTTCTAGTGTACATACCCATATATAATA [XGTACX_site8902] | 8.97 ± 0.33
ATTTAGAAAAATAAAACACACATATAGATGTAAATA [CACACA_site7853] | 8.57 ± 0.58
AAAAAAAAAAATATCACACACACATAAATATAAACA [CACACA_site7138] | 8.6 ± 0.61
TCATAAATTAAACAAACACACACGTTCTTTTATTTA [CACACA_site713] | 8.38 ± 0.33
AAAACAGACAAACACACACACACATATATATATATA [CACACA_site3393] | 10.1 ± 0.49
GTTAGCTCGTTCGGAGCACACACATATATATATATA [CACACA_site8595] | 10.1 ± 0.45
TTTTTTATTTTAAAAACATGCATAAAATATAATAGT [TGCATGCA_site762] | 8.94 ± 0.42
ATATATATATTTGTATGTACATATATATATTCGTAT [XGTACX_site1640] | 9.23 ± 0.29
TTTATATAGAAACACACACACAAAAAAAAAAAAAAA [CACACA_site2646] | 8.24 ± 0.52
ATTATTTATATTATGGTGCATAATTTTGGGTTTCTT | 8.86 ± 0.26
TAAAATTTTTTTGTTTGTACATATATATATATAATA [XGTACX_site5609] | 8.72 ± 0.52
GTAATACCCAAACACACACACATACCCATATATATA [CACACA_site5510] | 8.88 ± 0.52
